Results: PubChem BioAssay (EPA / NIEHS)
Where “and” joins values, the source holds several entries; their conditions need not be identical. Identical values can stand only once. Inconclusive results are not listed. Some compounds were tested as several samples or in several runs, with calls that do not always agree. Calls of active or inactive are those of the source. Rule for the calls, unless noted: active = hit-call score of the fitted dose curve at least 0.9, where 1 is the maximum; inactive = score below 0.9.

Assays:
[1] = CCTE_Mundy_HCI_Cortical_NOG_NeuriteCount: CCTE's Neurite Outgrowth Assay in rat cortical cells for Neurite Count, Mundy Lab (AID 2284212);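 note: cells fixed about two days after chemical exposure began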
Method in brief: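 Rat cortical primary cells; compound added 2 h post-plating, 1/10 dilution of working solution. Anti-betaIII-tubulin/AF488 ICC; ArrayScan neurite count vs DMSO.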

[2] = CCTE_Mundy_HCI_Cortical_NOG_NeuriteLength: CCTE's Neurite Outgrowth Assay in rat cortical cells for Neurite Length, Mundy Lab (AID 2284213);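 for AC50: neurites imaged about 48 to 50 h after chemical exposure began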
Method in brief: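 First, rat primary cortical cells were plated and, 2 h later, given test chemical as a 1/10 dilution. Finally, βIII-tubulin immunostaining enabled automated imaging of neurite length.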

[3] = CCTE_Mundy_HCI_Cortical_Synap_Neur_Matur_NeuriteLength: CCTE's Synaptogenesis and Neurite Maturation Assay in rat cortical cells for Neurite Length, Mundy Lab (AID 2284214)
Method in brief: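 Read-out: high-content imaging of MAP2-labelled neurites, with synaptophysin and Hoechst co-stain, in rat cortical cultures fixed at DIV 12. Activity fitted in positive direction relative to DMSO baseline.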

[4] = CCTE_Mundy_HCI_Cortical_Synap_Neur_Matur_NeuriteSpotCountPerNeuron: CCTE's Synaptogenesis and Neurite Maturation Assay in rat cortical cells for Neurite Spot Count per Neuron Count, Mundy Lab (AID 2284215)
Method in brief: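 Developing rat cortical neurons, with glia suppressed by AraC, are exposed to chemicals from DIV 7 to DIV 12. Automated fluorescence imaging of MAP2-labelled neurites and synaptophysin puncta yields a count per neuron, normalised against DMSO wells.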

[5] = CCTE_Mundy_HCI_Cortical_Synap_Neur_Matur_SynapseCount: CCTE's Synaptogenesis and Neurite Maturation Assay in rat cortical cells for Synapse Count, Mundy Lab (AID 2284218)
Method in brief: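 Read-out: synapse number per neuron, automated high-content imaging of fixed cells immunostained for MAP2 and synaptophysin plus Hoechst nuclei. Rat primary cortical cultures, AraC at DIV 5, chemical dosing DIV 7–12. Positive-direction fit relative to DMSO.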

[6] = CCTE_Mundy_HCI_Cortical_Synap_Neur_Matur_NeuriteCount: CCTE's Synaptogenesis and Neurite Maturation Assay in rat cortical cells for Neurite Count, Mundy Lab (AID 2284222);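 for outcome: exposure from day 7 to day 12 in vitro with readout at day 12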
Method in brief: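 Rat primary cortical cells; AraC added at DIV 5, chemicals dosed with media change at DIV 7 through DIV 12. MAP2/synaptophysin/Hoechst immunostaining, high-content imaging of neurite number; fitted relative to DMSO.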

[7] = CCTE_Mundy_HCI_Cortical_Synap_Neur_Matur_CellBodySpotCount: CCTE's Synaptogenesis and Neurite Maturation Assay in rat cortical cells for Cell Body Spot Count, Mundy Lab (AID 2284223)
Method in brief: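 Chemicals were applied to AraC-treated rat primary cortical cells at DIV 7 and measured at DIV 12. Fixed cells were labelled for MAP2, synaptophysin and nuclei, and high-content imaging gave cell body synaptophysin spot counts per neuron relative to DMSO.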

[8] = CCTE_Mundy_HCI_hNP1_Pro_ResponderAvgInten: CCTE's Proliferation Assay in human neuroprogenitor cells, Mundy Lab (AID 2284224; active = hit-call score of the fitted dose curve at least 0.9, where 1 is the maximum;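 note: human neural progenitor cells hNP1 derived from WA09 embryonic stem cells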)
Method in brief: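 Human neuroprogenitors (hNP1, WA09 lineage) receive test chemical after 40 to 44 hours of attachment. A four-hour BrdU pulse begins twenty hours later, followed by fixation and high content imaging; signal is referenced to DMSO controls.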

[9] = UKN2_HCS_IMR90_cell_viability: Viability Assessment in the University of Konstanz (UKN) Leist Lab Neural Crest Cell Migration Assay in human induced IMR90 Pluripotent Stem Cells (UKN2) (AID 2284233);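 note: viability of neural crest cells differentiated from IMR90 iPSC measured by calcein-AM fluorescence imaging; cells exposed to compound for 24 h after a 24 h migration phase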
Method in brief: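 cMINC format, iPSC-derived neural crest (IMR90); 24 h migration (EGF/FGF, N2-S), then 24 h toxicant. Calcein-AM/H-33342 stain 30 min; fluorescence intensity by HCS; DMSO-normalised, bidirectional fitting.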

[10] = BSK_BT_PBMCCytotoxicity: PBMC Cytotoxicity Assessment in the BioMAP Diversity Plus: BT Assay (AID 2284225); settings: primary human B cells with PBMC;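 note: PBMC viability measured by Alamar Blue dye reduction fluorescence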
Method in brief: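 Primary human co-culture of B cells and PBMC, pre-dosed 1 h then activated with SEB and TSST-1. Cytotoxicity is taken from Alamar Blue dye reduction, added for 6 h at the end of a 90 h incubation.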

[11] = read-out: Secreted IgG (sIgG), gene 3500; experiment: BSK_BT_sIgG: BioMAP Diversity Plus: BT Assay for Secreted IgG (sIgG) Biomarker Activity (AID 2284226); settings: primary human B cells with PBMC
Method in brief: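 Human B cell/PBMC co-culture; compound exposure 24 h; sIgG by ELISA; gain-of-signal fit vs DMSO baseline.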

[12] = BSK_BT_Bcell_Proliferation: Viability Assessment in the BioMAP Diversity Plus: BT Assay for B cell Proliferation (AID 2284227); settings: primary human B cells with PBMC
Method in brief: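 Human B cells co-cultured with PBMC were dosed with test chemicals and relative cell number was quantified by SRB staining at 72 h. Cells were fixed in 10% TCA, stained with 0.1% SRB and read at 560 nm. Activity was fitted in the positive direction against DMSO.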

[13] = read-out: Interleukin 6 (IL6), IL6 (gene 3569); experiment: BSK_BT_xIL6: BioMAP Diversity Plus: BT Assay for Interleukin 6 (IL6) Biomarker Activity (AID 2284228); settings: primary human B cells with PBMC
Method in brief: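 IL-6 secretion measured (Luminex xMAP) in human primary B cell + PBMC co-culture at 24 h of chemical exposure; DMSO served as negative control and activity baseline, with curves fitted for increase.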

[14] = read-out: Tumor necrosis factor (Homo sapiens) (UniProt P01375); experiment: BSK_BT_xTNFa: BioMAP Diversity Plus: BT Assay for Tumor necrosis factor alpha (TNF-alpha) Biomarker Activity (AID 2284230); settings: primary human B cells with PBMC
Method in brief: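 B cells with PBMC in co-culture, dosed and sampled at 24 h; secreted TNF-alpha measured by Luminex xMAP bead assay. Activity fitted in the gain direction against DMSO as negative control and baseline.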

[15] = TAMU_PeakParms_SingleDonor1434_Chronotropy: Texas A&M University (TAMU) 1.5-hr Human Induced Pluripotent Stem Cell (iPSC)-derived Cardiomyocytes Calcium (Ca+2) Flux Assay for Cardiotoxicity: Chronotropy (changes in peak frequency) (AID 2284217); settings: actives raise or lower the signal
Method in brief: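 iPSC-derived cardiomyocytes (single donor 1434) dosed at 0.2, 1, 10 and 100 uM in 0.5% DMSO for 1.5 h at 37C; Ca2+ dye fluorescence gave average beat frequency. Zero-beat points removed; bidirectional fit versus DMSO, POD as EC05.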

[16] = CCTE_Mundy_HCI_hN2_NOG_NeuriteCount: CCTE's Neurite Outgrowth Assay in human hN2 cells for Neurite Count, Mundy Lab (AID 2284219; active = hit-call score of the fitted dose curve at least 0.9, where 1 is the maximum)
Method in brief: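 In this morphology assay, hNP1-derived neurons received test chemical 2 h post-plating and were fixed two days later in warm paraformaldehyde/sucrose containing Hoechst 33342. Neurites, labelled by rabbit anti-βIII-tubulin (1:800) and Alexa Fluor-488 (1:500), were counted automatically.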

[17] = CCTE_Mundy_HCI_hN2_NOG_NeuriteLength: CCTE's Neurite Outgrowth Assay in human hN2 cells for Neurite Length, Mundy Lab (AID 2284220; active = hit-call score of the fitted dose curve at least 0.9, where 1 is the maximum)
Method in brief: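 Using βIII-tubulin immunofluorescence and Hoechst nuclear counterstain, this component quantifies neurite length in hNP1-derived neurons.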

[18] = CCTE_Mundy_HCI_hN2_NOG_NeuronCount: CCTE's Neurite Outgrowth Assay in human hN2 cells for Neuron Count, Mundy Lab (AID 2284221; active = hit-call score of the fitted dose curve at least 0.9, where 1 is the maximum)
Method in brief: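 Read-out is the number of betaIII-tubulin-positive neurons imaged by automated high-content analysis, with DMSO as negative control.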

[19] = TAMU_HCS_1.5hr_SingleDonor1434_Cytotoxicity: Cytotoxicity Assessment using High-content Screening (HCS) Fluorescent Imaging for the Texas A&M University (TAMU) 1.5-hr Human Induced Pluripotent Stem Cell (iPSC)-derived Cardiotoxicity Assay (AID 2284234; active = hit-call score of the fitted dose curve at least 0.9, where 1 is the maximum)
Method in brief: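 Nuclear counts from Hoechst 33342 imaging define cytotoxicity here, with EC10 (10% cell-count loss relative to DMSO) as point of departure. iPSC cardiomyocytes received 0.2-100 uM test chemical in 0.5% DMSO for 1.5 h at 37 C.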

[20] = TAMU_PeakParms_SingleDonor1434_QT: Texas A&M University (TAMU) 1.5-hr Human Induced Pluripotent Stem Cell (iPSC)-derived Cardiomyocytes Calcium (Ca+2) Flux Assay for Cardiotoxicity: QT (decay-rise ratio) (AID 2284235; active = hit-call score of the fitted dose curve at least 0.9, where 1 is the maximum)
Method in brief: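 Decay/rise ratio of calcium-flux fluorescence scored after 90 min exposure (37C) of donor 1434 iPSC cardiomyocytes to 0.2–100 uM (0.5% DMSO). Beat-cessation and severe-notch points removed; POD is EC05, a 5% rise over DMSO.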

Tumor necrosis factor (Homo sapiens), sequence (P01375 whole entry, looked up): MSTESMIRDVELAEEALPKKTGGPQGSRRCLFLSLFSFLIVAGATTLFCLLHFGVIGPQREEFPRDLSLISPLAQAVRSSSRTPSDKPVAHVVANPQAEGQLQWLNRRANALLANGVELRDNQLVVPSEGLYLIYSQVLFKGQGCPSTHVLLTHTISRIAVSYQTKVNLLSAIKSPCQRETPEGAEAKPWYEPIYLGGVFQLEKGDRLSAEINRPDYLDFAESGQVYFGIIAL

CCOP(=S)(OCC)SCSCC
outcome [1]: inactive | outcome [2]: inactive | AC50 [3]: 78.1 µM (active) and 70.2 µM (active) | AC50 [4]: 50 µM (active) | AC50 [5]: 50 µM (active) and 67.7 µM (active) | AC50 [6]: 81.1 µM (active) | outcome [6]: inactive | AC50 [7]: 77.6 µM (active) | outcome [7]: inactive | outcome [8]: inactive | outcome [9]: inactive

OCC(F)(F)OC(F)(F)C(F)(F)OC(F)(F)C(F)(F)OC(F)(F)CO
outcome [10]: inactive | AC50 [11]: 30 µM (active) | outcome [12]: inactive | AC50 [13]: 38.4 µM (active) | outcome [13]: inactive | outcome [14]: inactive

C=CC(=O)OCC(F)(F)C(F)F
outcome [8]: inactive | AC50 [10]: 30 µM (active) and 23.6 µM (active) | AC50 [11]: 43 µM (active) and 48.8 µM (active) | AC50 [12]: 22.3 µM (active) and 36.2 µM (active) | AC50 [13]: 34.1 µM (active) and 31.7 µM (active) | AC50 [14]: 30 µM (active) and 29.8 µM (active)

CCCCOCCOP(=O)(OCCOCCCC)OCCOCCCC
outcome [10]: inactive | outcome [11]: inactive | outcome [12]: inactive | outcome [13]: inactive | AC50 [14]: 0.015 µM (active)

CC(C)(C)c1ccccc1OP(=O)(Oc1ccccc1)Oc1ccccc1
AC50 [1]: 19 µM (active) | AC50 [2]: 21.6 µM (active) | AC50 [3]: 1.6 µM (active) | AC50 [4]: 2.07 µM (active) | AC50 [15]: 32 µM (active) | AC50 [5]: 2.69 µM (active) | outcome [6]: inactive | outcome [7]: inactive | outcome [10]: inactive | AC50 [11]: 13.5 µM (active) | AC50 [12]: 28.6 µM (active) | AC50 [13]: 29.2 µM (active) | AC50 [14]: 36.7 µM (active)

CCC1(c2ccccc2)C(=O)N=C(O)NC1=O (stereo unspecified)
outcome [1]: inactive | outcome [2]: inactive | outcome [3]: inactive | outcome [4]: inactive | AC50 [15]: 29.7 µM (active) | outcome [5]: inactive | outcome [16]: inactive | outcome [17]: inactive | outcome [18]: inactive | outcome [6]: inactive | outcome [7]: inactive

CCOP(=S)(OCC)SCn1nnc2ccccc2c1=O
outcome [10]: inactive | AC50 [11]: 20 µM (active) | outcome [12]: inactive | outcome [13]: inactive | outcome [14]: inactive

O=S1(=O)OCC2C(CO1)C1(Cl)C(Cl)=C(Cl)C2(Cl)C1(Cl)Cl (stereo unspecified)
AC50 [10]: 32.9 µM (active) | AC50 [11]: 1.55 µM (active) | AC50 [12]: 25.9 µM (active) | AC50 [13]: 33 µM (active) | AC50 [14]: 31 µM (active)

c1cc2c3c(cccc3c1)CC2
AC50 [15]: 32.2 µM (active) | outcome [19]: inactive | outcome [20]: inactive

FC(F)(F)C(F)(C(F)(F)F)C(F)(F)C(F)(F)CC1CO1 (stereo unspecified)
outcome [8]: inactive | outcome [10]: inactive | outcome [11]: inactive | outcome [12]: inactive | outcome [13]: inactive | outcome [14]: inactive
